Experimental data published in ChEMBL document CHEMBL4808148, “HDAC6 screening dataset using tau-based substrate in an enzymatic assay yields selective inhibitors and activators” (2021).
The campaign covered roughly 5,600 compounds. About 390 (7%) showed an effect of 50% or more. Shown is part of a subset that was picked to be rich in strong results. Non-standard residues stand in square brackets, D forms with d. Residues, ends and D or L forms follow the SMILES beside them. *: point of attachment. dPhe(4-NHCONH2) = NC(=O)Nc1ccc(C[C@@H](N)C(=O)O)cc1; Dihydroorotyl(S) = O=C1C[C@@H](C(=O)*)NC(=O)N1; dPhe(4-Cl) = N[C@H](Cc1ccc(Cl)cc1)C(=O)O; Phe(4-NH2) = Nc1ccc(C[C@H](N)C(=O)O)cc1; d2Nal = N[C@H](Cc1ccc2ccccc2c1)C(=O)O; Lys(iPr) = CC(C)NCCCC[C@H](N)C(=O)O; d3Pal = N[C@H](Cc1cccnc1)C(=O)O

biological target: T1, Protein deacetylase HDAC6 (Homo sapiens) (UniProt Q9UBN7); conditions: at 10 µM
T1 sequence (whole entry): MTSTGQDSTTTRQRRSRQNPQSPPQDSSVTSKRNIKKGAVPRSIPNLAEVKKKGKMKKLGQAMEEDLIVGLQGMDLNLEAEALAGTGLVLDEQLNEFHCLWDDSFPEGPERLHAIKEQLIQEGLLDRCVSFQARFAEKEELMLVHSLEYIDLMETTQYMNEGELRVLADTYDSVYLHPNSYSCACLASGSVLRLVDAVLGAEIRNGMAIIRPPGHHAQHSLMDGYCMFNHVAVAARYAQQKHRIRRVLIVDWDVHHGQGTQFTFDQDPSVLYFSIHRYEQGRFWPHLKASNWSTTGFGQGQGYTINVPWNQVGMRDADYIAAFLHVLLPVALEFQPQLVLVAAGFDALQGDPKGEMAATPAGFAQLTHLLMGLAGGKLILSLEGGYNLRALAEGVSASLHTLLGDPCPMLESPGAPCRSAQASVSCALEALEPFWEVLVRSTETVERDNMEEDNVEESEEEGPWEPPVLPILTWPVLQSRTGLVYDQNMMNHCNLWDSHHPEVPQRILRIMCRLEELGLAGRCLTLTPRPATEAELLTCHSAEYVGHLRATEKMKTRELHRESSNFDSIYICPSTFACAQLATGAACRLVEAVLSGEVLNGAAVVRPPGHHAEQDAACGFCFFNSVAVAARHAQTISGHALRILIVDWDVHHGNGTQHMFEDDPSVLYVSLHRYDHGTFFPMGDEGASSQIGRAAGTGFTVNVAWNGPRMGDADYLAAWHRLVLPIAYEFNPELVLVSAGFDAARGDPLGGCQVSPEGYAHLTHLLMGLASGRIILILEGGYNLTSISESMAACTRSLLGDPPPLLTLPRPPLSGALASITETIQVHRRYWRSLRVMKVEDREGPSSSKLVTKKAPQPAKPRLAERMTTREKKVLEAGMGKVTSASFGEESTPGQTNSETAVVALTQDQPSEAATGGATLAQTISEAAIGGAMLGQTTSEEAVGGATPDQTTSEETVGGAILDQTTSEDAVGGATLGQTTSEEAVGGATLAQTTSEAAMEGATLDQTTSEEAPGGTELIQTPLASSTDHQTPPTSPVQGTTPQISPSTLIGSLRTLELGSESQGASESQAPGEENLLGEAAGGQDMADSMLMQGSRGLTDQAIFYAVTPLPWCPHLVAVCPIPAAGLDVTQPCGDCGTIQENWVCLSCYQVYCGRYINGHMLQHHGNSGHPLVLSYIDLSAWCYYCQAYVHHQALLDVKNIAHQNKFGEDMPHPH

Q: For `CCS(=O)(=O)CCn1c([N+](=O)[O-])cnc1C`, which inhibition is on record?
A: Its inhibition is -4.7%.

Q: `O=C(Nc1c(Cl)cncc1Cl)c1ccc(OC(F)F)c(OCC2CC2)c1` was tested. Which inhibition did it give?
A: Its inhibition is -1.25%.

Q: With `CN1CCN(CCCN2c3ccccc3Sc3ccc(S(=O)(=O)N(C)C)cc32)CC1` as the molecule, how does the inhibition read?
A: Its inhibition is -2.89%.

Q: With `Cc1cnc(-c2ccccc2C(C)C)nc1NCc1ccc(-n2ccnn2)cc1` as the molecule, how does the inhibition read?
A: The inhibition was 23.1%.

Q: With `O=C1c2ccccc2C(Cc2ccncc2)(Cc2ccncc2)c2ccccc21` as the molecule, how does the inhibition read?
A: Its inhibition is 3.99%.

Q: For `O=C(c1c2ccccc2cc2ccccc12)N1CCC(N2CCC[C@@H](C(=O)N3CCOCC3)C2)CC1`, which inhibition is on record?
A: Its inhibition is 16%.

Q: For `Nc1ccc(O)c(C(=O)O)c1`, which inhibition is on record?
A: The inhibition was 0.62%.

Q: With `CC(=O)N[C@H](Cc1ccc2ccccc2c1)C(=O)N[C@H](Cc1ccc(Cl)cc1)C(=O)N[C@H](Cc1cccnc1)C(=O)N[C@@H](CO)C(=O)N[C@@H](Cc1ccc(NC(=O)[C@@H]2CC(=O)NC(=O)N2)cc1)C(=O)N[C@H](Cc1ccc(NC(N)=O)cc1)C(=O)N[C@@H](CC(C)C)C(=O)N[C@@H](CCCCNC(C)C)C(=O)N1CCC[C@H]1C(=O)N[C@H](C)C(N)=O` (Ac-[d2Nal][dPhe(4-Cl)][d3Pal]S[Phe(4-NH2)](Dihydroorotyl(S))[dPhe(4-NHCONH2)]L[Lys(iPr)]P[dA]-NH2) as the molecule, how does the inhibition read?
A: The inhibition was 33.2%.

Q: For `O=C(/C=C/c1ccc(O)cc1)c1ccc(O)cc1O`, which inhibition is on record?
A: Its inhibition is 98.6%.

Q: `O=C(O)c1cccnc1Nc1cccc(C(F)(F)F)c1` was tested. Which inhibition did it give?
A: The inhibition was 74.8%.

Q: `CN(CCCN1c2ccccc2CCc2ccccc21)CC(=O)c1ccc(Cl)cc1` was tested. Which inhibition did it give?
A: The inhibition was 35.1%.

Q: How did the inhibition turn out when `CC(C)c1ccc(-c2cc(=O)c3ccccc3o2)cc1` was run?
A: Its inhibition is 101%.

Q: How did the inhibition turn out when `Nc1ccc2cc3ccc(N)cc3nc2c1` was run?
A: Its inhibition is 6.02%.

Q: For `Cc1nc2c(OCc3ccccc3)cccn2c1CC#N`, which inhibition is on record?
A: The inhibition was 76.9%.

Q: With `Cc1nnc(C(C)C)n1[C@H]1C[C@H]2CC[C@@H](C1)N2CC[C@H](NC(=O)C1CCC(F)(F)CC1)c1ccccc1` as the molecule, how does the inhibition read?
A: The inhibition was 25%.

Q: Which inhibition does the source give for `Cc1nn(-c2ccccc2)c(C)c1/C=N/N1CCN(Cc2ccccc2)CC1` here?
A: Its inhibition is 9.22%.

Q: With `Cn1ccc2cc3c(cc21)CCN3C(=O)Nc1cccnc1` as the molecule, how does the inhibition read?
A: Its inhibition is 100%.

Q: Which inhibition does the source give for `COc1ccc(C(=O)NCc2ccc(OCCN(C)C)cc2)cc1OC` here?
A: The inhibition was 1.13%.

Q: For `N/C(=N\C(=O)c1nc(Cl)c(N)nc1N)NCc1ccccc1`, which inhibition is on record?
A: Its inhibition is 25.2%.

Q: Which inhibition does the source give for `O=c1[nH]nc2c3c(cccc13)N=C(CN1Cc3ccccc3C1)N2` here?
A: The inhibition was -8.46%.

Q: How did the inhibition turn out when `O=C(O)c1ccc(/C=C2/SC(=S)N(c3cccc(C(F)(F)F)c3)C2=O)cc1` was run?
A: The inhibition was 4.63%.

Q: For `Cc1cc(Cn2nnc3c(-c4ccco4)nc(N)nc32)ccc1N`, which inhibition is on record?
A: Its inhibition is -1.08%.

Q: For `NC(=O)C1=CN([C@@H]2O[C@H](COP(=O)(O)OP(=O)(O)OC[C@H]3O[C@@H](n4cnc5c(N)ncnc54)[C@H](OP(=O)(O)O)[C@@H]3O)[C@@H](O)[C@H]2O)C=CC1`, which inhibition is on record?
A: The inhibition was 28.1%.

Q: `O=C(O)c1cc(O)c2c3nc4ccccc4oc-3cc(=O)c2n1` was tested. Which inhibition did it give?
A: Its inhibition is 5.48%.

Q: With `CCCCOCCOc1nc(-c2ccc(C(=O)O)c(F)c2)sc1C` as the molecule, how does the inhibition read?
A: Its inhibition is 3.39%.

Q: Which inhibition does the source give for `O=c1c(-c2ccc(O)cc2)coc2c(C3OC(CO)C(O)C(O)C3O)c(O)ccc12` (centres undefined) here?
A: Its inhibition is 5.48%.

Q: Which inhibition does the source give for `Oc1nc(O)c2cn[nH]c2n1` here?
A: Its inhibition is 9.68%.

Q: `CCCCC(=O)NCCc1c(Cc2ccccc2)[nH]c2ccccc12` was tested. Which inhibition did it give?
A: The inhibition was -8.08%.

Q: How did the inhibition turn out when `CNc1ncc2cc(-c3cc(NC(=O)NCCC(C)(C)C)c(F)cc3C)c(C)nc2n1` was run?
A: Its inhibition is 12.4%.

Q: `COc1cccc(CN(C(=O)CC(C)(C)C)[C@H]2C[C@@H](C(=O)N3CCNCC3)N(Cc3ccc4c(c3)OCO4)C2)c1` was tested. Which inhibition did it give?
A: Its inhibition is 2.2%.

Q: `CC(=O)N(O)C/C=C/c1cccc(Oc2ccccc2)c1` was tested. Which inhibition did it give?
A: The inhibition was 9.26%.

Q: For `O=C1CC2(CCCC2)CC(=O)N1CCNCC1COc2ccccc2O1` (centres undefined), which inhibition is on record?
A: The inhibition was 5.51%.

Q: `Cc1cc(=O)oc2c(C=O)c(O)ccc12` was tested. Which inhibition did it give?
A: The inhibition was -7.63%.

Q: For `CC(=O)c1ccc2c(c1)N(CCCN1CCC(CCO)CC1)c1ccccc1S2`, which inhibition is on record?
A: Its inhibition is 76.9%.

Q: With `COc1ccc(CC2NCCc3c2[nH]c2ccc(C)cc32)c(Cl)c1OC` (centres undefined) as the molecule, how does the inhibition read?
A: Its inhibition is -1.23%.

Q: `O=C1c2c(O)cc(O)cc2O[C@H](c2ccc(O)c(O)c2)[C@H]1O` was tested. Which inhibition did it give?
A: Its inhibition is 10.8%.

Q: Which inhibition does the source give for `CCCCOc1cc(C(=O)OCCN(CC)CC)ccc1N` here?
A: The inhibition was 16.8%.

Q: With `CNC(=O)c1ccc(C)c(-n2c(C)cc(OCc3ccc(F)cc3F)c(Br)c2=O)c1` as the molecule, how does the inhibition read?
A: Its inhibition is 72.6%.

Q: How did the inhibition turn out when `CC(=O)O[C@H]1CC[C@@]2(C)C(=CC[C@@H]3[C@@H]2CC[C@]2(C)C(c4cccnc4)=CC[C@@H]32)C1` was run?
A: The inhibition was 15.8%.

Q: How did the inhibition turn out when `CCCCOC(=O)c1ccc(O)cc1` was run?
A: The inhibition was 86.8%.

Q: How did the inhibition turn out when `CCCCCCCCCCCCCCCCCCO` was run?
A: Its inhibition is 10.8%.

Q: For `NC1(c2ccc(-c3nc4ccn5c(=O)[nH]nc5c4cc3-c3ccccc3)cc2)CCC1`, which inhibition is on record?
A: Its inhibition is 12.5%.

Q: How did the inhibition turn out when `CN1CCN(CCc2ccc(Cl)c(Cl)c2)CC1` was run?
A: Its inhibition is 0.9%.

Q: `C/N=C(/NC#N)NCCSCc1csc(NC(=N)N)n1` was tested. Which inhibition did it give?
A: The inhibition was 4.88%.

Q: With `NS(=O)(=O)c1nn2cc(-c3ccccc3)nc2s1` as the molecule, how does the inhibition read?
A: Its inhibition is 96.2%.

Q: Which inhibition does the source give for `c1ccc2sc(SN3CCOCC3)nc2c1` here?
A: The inhibition was 58.2%.

Q: `O=C1[C@H]2CCCC[C@H]2C(=O)N1CCCCN1CCN(c2nsc3ccccc23)CC1` was tested. Which inhibition did it give?
A: The inhibition was 9.58%.

Q: `FC(F)(F)c1cc(NC(=S)Nc2ccc(Br)cc2-c2nnn[nH]2)cc(C(F)(F)F)c1` was tested. Which inhibition did it give?
A: Its inhibition is 74.5%.

Q: For `COC(=O)Nc1ccc(-c2nc(N3CCOCC3)c3cnn(C4CCN(C(=O)OC)CC4)c3n2)cc1`, which inhibition is on record?
A: The inhibition was 21.1%.
